Holding throughout (experiment): DAPPL (digital affinity profiling via proximity ligation, sequencing); 10 mM Tris-HCl pH 7.5, 50 mM NaCl, 1 mM DTT, 4% glycerol, room temperature, 30 min; GST-TFs on glutathione beads, 16-mer random dsDNA library, 0.1% formaldehyde crosslink after washing; high values mean tight binding
Experiment [1] addresses T1, FLI1 (Homo sapiens, UniProt Q01543 1-452).
T1 sequence: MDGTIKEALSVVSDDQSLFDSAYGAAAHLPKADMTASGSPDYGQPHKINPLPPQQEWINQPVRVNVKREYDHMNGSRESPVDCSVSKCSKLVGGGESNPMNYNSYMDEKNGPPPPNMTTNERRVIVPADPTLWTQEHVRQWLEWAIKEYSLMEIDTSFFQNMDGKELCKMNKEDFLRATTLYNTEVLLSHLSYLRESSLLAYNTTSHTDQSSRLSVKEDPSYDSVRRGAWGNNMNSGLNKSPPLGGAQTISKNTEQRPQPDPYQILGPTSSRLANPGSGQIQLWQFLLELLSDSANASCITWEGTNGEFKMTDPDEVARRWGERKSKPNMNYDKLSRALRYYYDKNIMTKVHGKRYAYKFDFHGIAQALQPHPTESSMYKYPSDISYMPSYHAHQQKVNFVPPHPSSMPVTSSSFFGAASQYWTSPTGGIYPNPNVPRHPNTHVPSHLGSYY
The settings on record: protein: recombinant; tags: N-terminal GST; dsDNA, one strand shown. The gist of the method: (§1)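 Binding signal is given per hexamer as its read frequency for a factor divided by its frequency in the tag-only sample. GST-fused human transcription factors were expressed in yeast, captured on glutathione beads, barcoded with DNA and pooled with that sample, then incubated with 200 nmole of a 16-mer random double-stranded DNA library in Tris/NaCl/DTT/glycerol buffer for 30 min at room temperature. The pools were then washed, crosslinked, proximity-ligated, amplified by PCR and sequenced on an Illumina NextSeq500.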

Experiment [2] has as its target T2, ELK1 (Homo sapiens, UniProt P19419 1-428).
T2 sequence: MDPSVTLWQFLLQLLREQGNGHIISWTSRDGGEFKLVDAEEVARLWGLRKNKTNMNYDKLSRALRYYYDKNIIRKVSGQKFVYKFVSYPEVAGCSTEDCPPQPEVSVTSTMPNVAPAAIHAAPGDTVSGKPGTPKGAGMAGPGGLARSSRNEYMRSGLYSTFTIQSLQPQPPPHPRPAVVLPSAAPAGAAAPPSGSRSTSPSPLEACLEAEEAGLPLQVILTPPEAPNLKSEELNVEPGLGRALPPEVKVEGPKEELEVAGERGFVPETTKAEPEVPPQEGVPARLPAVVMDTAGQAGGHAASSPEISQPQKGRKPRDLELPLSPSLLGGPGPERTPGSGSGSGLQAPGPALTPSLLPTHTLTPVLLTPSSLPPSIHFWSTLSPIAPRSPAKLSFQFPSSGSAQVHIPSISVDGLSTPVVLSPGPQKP
The conditions noted are these: protein: recombinant; tags: N-terminal GST; dsDNA, one strand shown. The essentials:
as §1

In experiment [3] the target is T3, ERG (Homo sapiens, UniProt P11308 1-479).
T3 sequence: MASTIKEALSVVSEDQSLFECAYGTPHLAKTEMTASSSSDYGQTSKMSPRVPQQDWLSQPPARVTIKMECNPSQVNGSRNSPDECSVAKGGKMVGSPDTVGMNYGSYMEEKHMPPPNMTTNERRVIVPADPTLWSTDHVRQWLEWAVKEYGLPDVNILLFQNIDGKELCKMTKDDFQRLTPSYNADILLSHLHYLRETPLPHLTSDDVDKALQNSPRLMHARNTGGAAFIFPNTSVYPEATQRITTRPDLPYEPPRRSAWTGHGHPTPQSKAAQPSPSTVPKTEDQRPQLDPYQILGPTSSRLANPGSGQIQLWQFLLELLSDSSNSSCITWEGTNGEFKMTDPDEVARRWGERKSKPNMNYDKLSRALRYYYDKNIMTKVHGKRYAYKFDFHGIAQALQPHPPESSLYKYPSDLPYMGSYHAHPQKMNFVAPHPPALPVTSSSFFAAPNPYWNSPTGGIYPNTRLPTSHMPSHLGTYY
The conditions noted are these: protein: recombinant; tags: N-terminal GST; dsDNA, one strand shown. The gist of the method: as §1

In experiment [4] the target is ELF1 (Homo sapiens, UniProt P32519 1-619). The conditions noted are these: protein: recombinant; tags: N-terminal GST; dsDNA, one strand shown. The gist of the method: as §1
Chain of ELF1 (P32519 whole entry): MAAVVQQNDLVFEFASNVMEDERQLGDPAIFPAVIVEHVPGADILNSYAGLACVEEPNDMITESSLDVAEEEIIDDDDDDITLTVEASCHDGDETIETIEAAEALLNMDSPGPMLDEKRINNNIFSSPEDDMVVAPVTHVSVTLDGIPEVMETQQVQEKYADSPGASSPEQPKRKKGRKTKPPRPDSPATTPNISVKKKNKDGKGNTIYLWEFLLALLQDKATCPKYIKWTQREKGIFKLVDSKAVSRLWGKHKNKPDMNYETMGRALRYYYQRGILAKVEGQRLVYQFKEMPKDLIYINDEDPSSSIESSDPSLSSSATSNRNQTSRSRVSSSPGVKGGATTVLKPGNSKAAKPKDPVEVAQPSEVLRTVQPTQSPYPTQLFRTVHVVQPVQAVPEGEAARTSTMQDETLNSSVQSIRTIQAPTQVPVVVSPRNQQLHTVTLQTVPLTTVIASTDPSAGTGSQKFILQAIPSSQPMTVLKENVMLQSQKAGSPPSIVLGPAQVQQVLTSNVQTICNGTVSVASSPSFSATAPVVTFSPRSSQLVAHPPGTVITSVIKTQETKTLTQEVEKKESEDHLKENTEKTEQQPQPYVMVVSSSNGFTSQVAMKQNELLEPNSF
Experiment [5] has as its target T4, EHF (Homo sapiens, UniProt Q9NZC4 1-300).
T4 sequence: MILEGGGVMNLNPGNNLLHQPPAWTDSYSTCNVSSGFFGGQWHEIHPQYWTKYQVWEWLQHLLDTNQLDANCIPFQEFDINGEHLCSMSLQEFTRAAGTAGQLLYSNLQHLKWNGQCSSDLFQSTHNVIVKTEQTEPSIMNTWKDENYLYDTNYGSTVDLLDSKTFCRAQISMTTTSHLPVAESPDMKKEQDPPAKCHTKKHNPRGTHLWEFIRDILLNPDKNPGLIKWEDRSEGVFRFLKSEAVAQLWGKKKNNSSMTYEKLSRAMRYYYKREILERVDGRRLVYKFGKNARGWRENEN
The conditions noted are these: protein: recombinant; tags: N-terminal GST; dsDNA, one strand shown. The gist of the method: as §1

Experiment [6] concerns the target SPI1 (Homo sapiens, UniProt P17947 1-270). The conditions noted are these: protein: recombinant; tags: N-terminal GST; dsDNA, one strand shown. The gist of the method:
as §1

The target in experiment [7] is SPIB (Homo sapiens, UniProt Q01892 1-262). The conditions noted are these: protein: recombinant; tags: N-terminal GST; dsDNA, one strand shown. The essentials: as §1
Chain of SPIB (Q01892 whole entry): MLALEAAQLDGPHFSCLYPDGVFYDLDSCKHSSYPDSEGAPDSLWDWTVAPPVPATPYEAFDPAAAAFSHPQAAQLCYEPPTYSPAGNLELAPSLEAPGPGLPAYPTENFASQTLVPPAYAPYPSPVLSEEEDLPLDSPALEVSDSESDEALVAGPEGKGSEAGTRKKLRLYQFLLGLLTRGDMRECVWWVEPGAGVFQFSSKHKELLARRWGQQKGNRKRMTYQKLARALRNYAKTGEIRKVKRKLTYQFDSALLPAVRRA
Experiment [8] has as its target T5, ELK3 (Homo sapiens, UniProt P41970 1-407).
T5 sequence: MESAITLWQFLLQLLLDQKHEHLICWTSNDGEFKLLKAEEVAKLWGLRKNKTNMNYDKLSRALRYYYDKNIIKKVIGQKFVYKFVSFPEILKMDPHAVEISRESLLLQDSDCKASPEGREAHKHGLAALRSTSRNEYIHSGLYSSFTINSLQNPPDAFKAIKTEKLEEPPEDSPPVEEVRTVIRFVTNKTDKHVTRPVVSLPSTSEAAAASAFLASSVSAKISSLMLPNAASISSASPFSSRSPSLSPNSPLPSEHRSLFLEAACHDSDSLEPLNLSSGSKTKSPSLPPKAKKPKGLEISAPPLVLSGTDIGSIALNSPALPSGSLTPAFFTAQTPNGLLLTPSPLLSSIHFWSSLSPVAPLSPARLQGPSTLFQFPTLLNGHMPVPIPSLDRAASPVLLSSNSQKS
The settings on record: protein: recombinant; tags: N-terminal GST; dsDNA, one strand shown. The gist of the method: as §1

The target of experiment [9] is T6, FEV (Homo sapiens, UniProt Q99581 1-238).
T6 sequence: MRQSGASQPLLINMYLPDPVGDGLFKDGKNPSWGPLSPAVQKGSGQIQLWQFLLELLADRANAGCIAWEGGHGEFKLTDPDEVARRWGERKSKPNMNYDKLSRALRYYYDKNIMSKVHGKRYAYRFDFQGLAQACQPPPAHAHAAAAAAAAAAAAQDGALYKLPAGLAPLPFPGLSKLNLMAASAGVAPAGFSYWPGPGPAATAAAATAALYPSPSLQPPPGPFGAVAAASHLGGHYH
The conditions noted are these: protein: recombinant; tags: N-terminal GST; dsDNA, one strand shown. The essentials:
as §1

Experiment [10] has as its target ETV5 (Homo sapiens, UniProt P41161 1-510). The conditions noted are these: protein: recombinant; tags: N-terminal GST; dsDNA, one strand shown. The essentials: as §1
In experiment [11] the target is HSF1 (Homo sapiens, UniProt Q00613 1-529). The settings on record: protein: recombinant; tags: N-terminal GST; chain copies: 3; dsDNA, one strand shown. The essentials:
as §1

Experiment [12] addresses ELF4 (Homo sapiens, UniProt Q99607 1-663). The conditions noted are these: protein: recombinant; tags: N-terminal GST; dsDNA, one strand shown. The essentials: as §1
For experiment [13], the target named is T7, ELK4 (Homo sapiens, UniProt P28324-2 1-405).
T7 sequence: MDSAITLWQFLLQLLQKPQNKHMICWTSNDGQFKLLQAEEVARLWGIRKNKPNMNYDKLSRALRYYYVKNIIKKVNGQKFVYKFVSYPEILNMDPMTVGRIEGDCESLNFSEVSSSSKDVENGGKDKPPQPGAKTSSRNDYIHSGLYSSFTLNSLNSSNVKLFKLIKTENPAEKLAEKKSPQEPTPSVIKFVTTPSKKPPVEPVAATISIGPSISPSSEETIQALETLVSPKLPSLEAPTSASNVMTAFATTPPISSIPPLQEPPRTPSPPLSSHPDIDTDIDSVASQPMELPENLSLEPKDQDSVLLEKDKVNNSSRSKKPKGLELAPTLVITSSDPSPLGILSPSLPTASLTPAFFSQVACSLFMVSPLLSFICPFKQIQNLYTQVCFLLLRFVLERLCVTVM
The conditions noted are these: protein: recombinant; tags: N-terminal GST; dsDNA, one strand shown. The gist of the method:
as §1

The target in experiment [14] is T8, ETV2 (Homo sapiens, UniProt O00321 1-342).
T8 sequence: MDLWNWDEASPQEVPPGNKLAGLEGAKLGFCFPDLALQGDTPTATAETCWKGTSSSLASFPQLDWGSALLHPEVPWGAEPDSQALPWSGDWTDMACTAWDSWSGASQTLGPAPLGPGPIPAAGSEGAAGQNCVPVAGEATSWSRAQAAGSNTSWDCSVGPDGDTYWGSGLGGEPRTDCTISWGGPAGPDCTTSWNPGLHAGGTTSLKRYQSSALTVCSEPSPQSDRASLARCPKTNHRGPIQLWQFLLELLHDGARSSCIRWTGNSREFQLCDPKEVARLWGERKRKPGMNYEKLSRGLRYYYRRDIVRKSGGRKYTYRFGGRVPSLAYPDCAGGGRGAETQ
The conditions noted are these: protein: recombinant; tags: N-terminal GST; dsDNA, one strand shown. The gist of the method:
as §1

For experiment [15], the target named is T9, ELF3 (Homo sapiens, UniProt P78545 1-371).
T9 sequence: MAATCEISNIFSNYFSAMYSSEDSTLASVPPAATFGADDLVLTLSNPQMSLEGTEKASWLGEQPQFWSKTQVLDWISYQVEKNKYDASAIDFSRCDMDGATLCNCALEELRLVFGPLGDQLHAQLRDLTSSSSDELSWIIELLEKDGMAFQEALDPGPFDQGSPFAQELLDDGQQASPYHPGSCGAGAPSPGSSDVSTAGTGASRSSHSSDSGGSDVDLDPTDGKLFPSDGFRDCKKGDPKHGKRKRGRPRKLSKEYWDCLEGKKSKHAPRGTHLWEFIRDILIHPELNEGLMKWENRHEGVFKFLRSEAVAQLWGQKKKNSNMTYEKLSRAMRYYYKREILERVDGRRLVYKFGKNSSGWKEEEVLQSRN
The conditions noted are these: protein: recombinant; tags: N-terminal GST; dsDNA, one strand shown. The essentials:
as §1

The target of experiment [16] is CRX (Homo sapiens, UniProt O43186 1-299). The conditions noted are these: protein: recombinant; tags: N-terminal GST; dsDNA, one strand shown. The essentials: as §1
Chain of CRX (O43186 whole entry): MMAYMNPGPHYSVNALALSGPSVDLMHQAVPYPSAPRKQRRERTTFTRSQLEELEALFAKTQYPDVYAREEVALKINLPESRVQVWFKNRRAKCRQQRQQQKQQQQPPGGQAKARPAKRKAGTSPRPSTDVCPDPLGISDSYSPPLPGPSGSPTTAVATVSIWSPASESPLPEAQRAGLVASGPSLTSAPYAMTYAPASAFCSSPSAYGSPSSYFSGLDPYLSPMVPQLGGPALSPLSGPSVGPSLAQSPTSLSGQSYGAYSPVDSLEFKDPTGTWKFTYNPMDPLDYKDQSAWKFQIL
The target of experiment [17] is ETV1 (Homo sapiens, UniProt P50549 1-477). The settings on record: protein: recombinant; tags: N-terminal GST; dsDNA, one strand shown. The essentials: as §1
Chain of ETV1 (P50549 whole entry): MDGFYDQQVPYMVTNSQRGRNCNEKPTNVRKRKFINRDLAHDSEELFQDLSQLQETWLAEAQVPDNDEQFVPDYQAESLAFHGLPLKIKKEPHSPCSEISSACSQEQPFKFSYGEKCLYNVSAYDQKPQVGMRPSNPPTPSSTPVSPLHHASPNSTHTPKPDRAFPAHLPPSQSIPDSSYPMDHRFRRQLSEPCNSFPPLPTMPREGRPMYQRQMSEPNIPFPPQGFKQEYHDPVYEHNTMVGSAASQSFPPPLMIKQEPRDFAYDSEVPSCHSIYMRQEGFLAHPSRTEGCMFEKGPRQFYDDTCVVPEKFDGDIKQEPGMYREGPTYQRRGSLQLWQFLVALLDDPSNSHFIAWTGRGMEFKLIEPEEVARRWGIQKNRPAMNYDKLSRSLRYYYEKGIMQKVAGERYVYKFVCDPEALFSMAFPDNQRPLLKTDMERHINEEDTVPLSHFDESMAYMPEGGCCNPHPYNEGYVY

Consider one sequence from publication PMC7862700, “An all-to-all approach to the identification of sequence-specific readers for epigenetic DNA modifications on cytosine”.

Chain of ELF4 (Q99607 whole entry): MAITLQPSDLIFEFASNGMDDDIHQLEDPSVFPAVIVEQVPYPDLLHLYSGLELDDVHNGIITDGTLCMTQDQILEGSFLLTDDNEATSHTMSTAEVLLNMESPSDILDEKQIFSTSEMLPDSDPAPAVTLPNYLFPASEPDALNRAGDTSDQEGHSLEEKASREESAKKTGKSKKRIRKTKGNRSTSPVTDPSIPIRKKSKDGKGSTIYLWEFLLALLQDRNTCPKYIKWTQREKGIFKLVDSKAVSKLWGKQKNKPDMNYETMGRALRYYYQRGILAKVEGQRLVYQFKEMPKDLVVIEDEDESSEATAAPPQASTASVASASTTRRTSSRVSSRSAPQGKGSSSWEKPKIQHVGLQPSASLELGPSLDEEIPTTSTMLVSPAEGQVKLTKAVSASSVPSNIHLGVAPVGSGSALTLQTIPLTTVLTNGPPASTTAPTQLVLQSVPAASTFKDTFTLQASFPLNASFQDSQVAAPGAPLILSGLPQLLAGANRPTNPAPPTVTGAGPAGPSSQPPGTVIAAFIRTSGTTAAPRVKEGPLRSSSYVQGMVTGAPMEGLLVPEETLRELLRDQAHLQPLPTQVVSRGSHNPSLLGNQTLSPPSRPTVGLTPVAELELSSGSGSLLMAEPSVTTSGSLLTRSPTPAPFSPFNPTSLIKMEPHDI
Chain of ETV5 (P41161 whole entry): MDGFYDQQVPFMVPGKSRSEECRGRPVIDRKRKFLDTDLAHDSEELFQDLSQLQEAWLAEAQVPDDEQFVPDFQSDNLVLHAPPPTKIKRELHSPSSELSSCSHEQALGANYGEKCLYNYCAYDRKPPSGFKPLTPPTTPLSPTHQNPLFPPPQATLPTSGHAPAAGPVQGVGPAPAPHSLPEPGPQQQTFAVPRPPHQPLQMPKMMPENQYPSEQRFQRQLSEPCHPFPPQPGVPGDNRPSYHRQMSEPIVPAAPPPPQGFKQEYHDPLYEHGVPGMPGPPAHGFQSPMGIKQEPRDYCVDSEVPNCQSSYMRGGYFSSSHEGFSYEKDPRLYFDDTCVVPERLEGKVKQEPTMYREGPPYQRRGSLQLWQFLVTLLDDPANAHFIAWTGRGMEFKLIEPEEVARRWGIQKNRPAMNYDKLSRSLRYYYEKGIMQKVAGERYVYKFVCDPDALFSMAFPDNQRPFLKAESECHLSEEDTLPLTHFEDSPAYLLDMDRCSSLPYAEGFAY
Chain of HSF1 (Q00613 whole entry): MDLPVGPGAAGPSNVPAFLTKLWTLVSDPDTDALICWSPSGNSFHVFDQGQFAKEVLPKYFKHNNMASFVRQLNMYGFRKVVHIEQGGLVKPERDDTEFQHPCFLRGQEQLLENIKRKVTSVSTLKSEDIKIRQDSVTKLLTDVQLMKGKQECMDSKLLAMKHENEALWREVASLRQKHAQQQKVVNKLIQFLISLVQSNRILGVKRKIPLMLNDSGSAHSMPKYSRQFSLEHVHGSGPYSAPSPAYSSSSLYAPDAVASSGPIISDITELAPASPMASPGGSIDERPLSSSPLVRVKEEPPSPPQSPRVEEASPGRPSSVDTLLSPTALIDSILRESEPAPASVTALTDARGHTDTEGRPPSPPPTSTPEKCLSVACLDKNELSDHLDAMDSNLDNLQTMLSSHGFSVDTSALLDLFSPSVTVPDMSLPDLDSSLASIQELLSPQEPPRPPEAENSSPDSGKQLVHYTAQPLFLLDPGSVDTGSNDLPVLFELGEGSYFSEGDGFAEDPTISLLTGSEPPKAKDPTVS

On to TAACAG, for which the binding signal in experiment [1] is 1.06 fold enrichment (6-mer frequency, TF over GST control); in experiment [2], 1.05 fold enrichment (6-mer frequency, TF over GST control); in experiment [3], 1.01 fold enrichment (6-mer frequency, TF over GST control); in [4] it was 1.09 fold enrichment (6-mer frequency, TF over GST control); in [5] it was 1.07 fold enrichment (6-mer frequency, TF over GST control); in experiment [6], 1.11 fold enrichment (6-mer frequency, TF over GST control). Moreover, the binding signal in experiment [7] was 1.09 fold enrichment (6-mer frequency, TF over GST control); in experiment [8], 1.07 fold enrichment (6-mer frequency, TF over GST control); in experiment [9] it was 1.05 fold enrichment (6-mer frequency, TF over GST control); in [10], 1.04 fold enrichment (6-mer frequency, TF over GST control); in experiment [11] it was 1.02 fold enrichment (6-mer frequency, TF over GST control); in experiment [12] it was 1.09 fold enrichment (6-mer frequency, TF over GST control). Besides, the binding signal was 1.12 fold enrichment (6-mer frequency, TF over GST control) in experiment [13]; 1.02 fold enrichment (6-mer frequency, TF over GST control) in experiment [14]; 1.09 fold enrichment (6-mer frequency, TF over GST control) in experiment [15]; 1.3 fold enrichment (6-mer frequency, TF over GST control) in [16]; 1.09 fold enrichment (6-mer frequency, TF over GST control) in experiment [17].
